Measurements: PubChem BioAssay (Tox21)
A number with no mark means an inactive call. Results filed as inconclusive are left out. A call without a number means that no potency is given here. Active and inactive are the calls of the source. Unless noted, calls come from the whole dose curve; as a rule, active = well fitted curve in the direction sought with a large enough effect in the repeat runs; inconclusive = weak or mixed curves; inactive = no such curve, though single readings can be large; an effect the other way counts as inactive or inconclusive.

Assays:
[1] = qHTS assay to identify small molecule antagonists of the TGF-beta/Smad signaling pathway - cell viability counter screen (AID 1346824); note: nearly all actives have a fitted effect of over 50% in size
Procedure, shortened: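 SBE-bla HEK 293T cells were plated overnight at 37 C, then given compounds in DMSO plus TGF-beta1 (added as 0.25 ng/mL solution) for 5 hr. After the bla read, CellTiter-Glo was added to the same wells and luminescence read after 30 min at room temperature.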

[2] = qHTS assay to identify small molecule agonists of the TGF-beta/Smad signaling pathway - cell viability counter screen (AID 1346829); note: top concentration of the series differs between compounds; nearly all actives have a fitted effect of over 45% in size
Procedure, shortened: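 Here the cytotoxicity of library compounds is measured in SBE-bla HEK 293T cells treated for 5 hr, using CellTiter-Glo added to wells already read for the beta-lactamase reporter.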

[3] = qHTS assay to identify small molecule agonists of the TGF-beta/Smad signaling pathway (AID 1346859; active = well fitted activation curve with a large enough effect in the signal ratio in the repeat runs, not every such curve was filed as active; the % refers to the signal ratio; note: series mostly up to about 77 µM)
Procedure, shortened: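 Reporter line: HEK 293T with stably integrated SBE-controlled beta-lactamase. Compound exposure lasts 5 hr at 37 C and 5% CO2; substrate loading follows for 2 hr at room temperature, with emission read at 460 and 530 nm.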

[4] = biological target: Thyrotropin-releasing hormone receptor (Homo sapiens) (UniProt P34981); assay: qHTS assay to identify small molecule agonists of the thyrotropin-releasing hormone receptor (TRHR) signaling pathway (AID 1346891; calls by dose curve;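 note: HEK293 cells expressing TRHR with calcium dye readout; series mostly up to about 58 µM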)
Procedure, shortened: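 Cells: TRHR-Hek293, seeded and incubated 18 h. Dye loading: 2 h at 37 °C. Compound added from DMSO stock by pin tool. Read-out: kinetic calcium fluorescence over 3 min.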

[5] = Human pregnane X receptor (PXR) small molecule agonists, qHTS cell viability counter screen (AID 1346977); note: nearly all actives have a fitted effect of over 50% in size
Procedure, shortened: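 Cytotoxicity counter screen run in the same wells as the PXR luciferase assay, using PXR-Luc HepG2 cells in charcoal-stripped serum medium. Viability: CellTiter-Fluor fluorescence after 24hr compound treatment.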

[6] = Caspase-3/7 induction in HepG2 cells by small molecules, qHTS assay (AID 1346978); note: nearly all actives have a fitted effect of over 15% in size
Procedure, shortened: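 Wild-type HepG2 cells (2,000/well) were settled 5 h at 37 C, 5% CO2, then exposed to compounds in DMSO for 17 h. Caspase-3/7 activity was read by luminescence 30 min after adding Caspase-Glo 3/7 reagent at room temperature.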

[7] = Caspase-3/7 induction in CHO-K1 cells by small molecules, qHTS cell viability counter screen (AID 1346979); note: nearly all actives have a fitted effect of over 35% in size
Procedure, shortened: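 Cytotoxicity counter screen run in parallel with the caspase-3/7 assay: CHO-K1 cells, 16hr compound treatment at 37C, then CellTiter-Fluor for 1hr before fluorescence reading.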

[8] = Caspase-3/7 induction in CHO-K1 cells by small molecules, qHTS assay (AID 1346980); note: nearly all actives have a fitted effect of over 15% in size
Procedure, shortened: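 Wild-type cells were seeded at 1,500 per well and settled 5 hr at 37 C, 5% CO2, then exposed to DMSO-dissolved compounds for 17 hr. Caspase-Glo 3/7 reagent was added, and luminescence was read after 30min at room temperature.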

[9] = Caspase-3/7 induction in HepG2 cells by small molecules, qHTS cell viability counter screen (AID 1346981); note: series mostly up to about 92 µM; nearly all actives have a fitted effect of over 30% in size
Procedure, shortened: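 Treatment of HepG2 cells with DMSO-delivered compounds ran 16 hr at 37 C following a 5-hr pre-incubation of 2,000 cells/well. CellTiter-Fluor fluorescence, read after 1 hr, served as the viability measure in a qHTS format.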

[10] = biological target: Nuclear receptor subfamily 1 group I member 2 (Homo sapiens) (UniProt O75469); assay: Human pregnane X receptor (PXR) small molecule agonists, qHTS assay (AID 1346982); note: nearly all actives have a fitted effect of over 35% in size
Procedure, shortened: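 Stable HepG2 line reporting PXR-mediated CYP3A4 expression via luciferase. Treatment: 24 hr with compounds in DMSO at 37 C. Detection: ONE-Glo luminescence.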

[11] = biological target: Cytochrome P450 2C19 (Homo sapiens) (UniProt P33261); assay: Cytochrome P450 Family 2 Subfamily C Member 19 (CYP2C19) small molecule antagonists: luciferase reporter qHTS assay (AID 1671197); note: nearly all actives have a fitted effect of over 65% in size; note: potency is the fitted concentration of half-maximal effect
Procedure, shortened: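 Light output is proportional to CYP2C19 activity: proluciferin substrate is converted to luciferin, then detected by a luciferin detection reagent that also stops the 1 h, 37C NADPH-driven reaction. Ketoconazole serves as positive control.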

[12] = biological target: Cytochrome P450 2C9 (Homo sapiens) (UniProt P11712); assay: Cytochrome P450 Family 2 Subfamily C Member 9 (CYP2C9) small molecule antagonists: luciferase reporter qHTS assay (AID 1671198); note: nearly all actives have a fitted effect of over 50% in size; note: potency is the fitted concentration of half-maximal effect
Procedure, shortened: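 CYP2C9 activity was measured with a P450-Glo proluciferin substrate. Enzyme–substrate mix was held with compound for 10 min at room temperature, then NADPH regeneration solution was added for 1 h at 37C. Luciferin product was read as luminescence.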

[13] = biological target: Cytochrome P450 1A2 (Homo sapiens) (UniProt P05177); assay: Cytochrome P450 Family 1 Subfamily A Member 2 (CYP1A2) small molecule antagonists: luciferase reporter qHTS assay (AID 1671199); note: nearly all actives have a fitted effect of over 50% in size; note: potency is the fitted concentration of half-maximal effect
Procedure, shortened: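 Read-out is luminescence from luciferin detection reagent (20 min) proportional to CYP1A2 activity; compounds in DMSO preincubated 10 min with enzyme and proluciferin substrate, then NADPH regeneration solution, 1 h, room temperature.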

[14] = biological target: Voltage-gated inwardly rectifying potassium channel KCNH2 (Homo sapiens) (UniProt Q12809); assay: Human Ether-a-go-go-Related Gene (hERG) channel small molecule antagonists: fluorescence cell-based qHTS assay (AID 1671200)
Procedure, shortened: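 Fluorescence at 540 nm emission (480 nm excitation) was recorded kinetically for 2 min at 1-second intervals once the thallium-containing stimulus reached cells previously loaded with FluxOR II dye.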

[15] = biological target: Cytochrome P450 3A4 (Homo sapiens) (UniProt P08684); assay: Cytochrome P450 Family 3 Subfamily A Member 4 (CYP3A4) small molecule antagonists: luciferase reporter qHTS assay (AID 1671201); note: nearly all actives have a fitted effect of over 50% in size; note: potency is the fitted concentration of half-maximal effect
Procedure, shortened: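 qHTS, 1536-well. CYP3A4 + proluciferin substrate, cpd 10 min RT → NADPH regen 1 h RT → detection reagent 20 min → luminescence (RLU). Ketoconazole positive control.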

[16] = biological target: Cytochrome P450 2D6 (Homo sapiens) (UniProt P10635); assay: Cytochrome P450 Family 2 Subfamily D Member 6 (CYP2D6) small molecule antagonists: luciferase reporter qHTS assay (AID 1671196)
Procedure, shortened: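 Chemicals tested for interference with CYP2D6 activity; proluciferin substrate, NADPH regeneration, 1 h at room temperature, luminescent detection.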

[17] = biological target: Nuclear receptor subfamily 1 group I member 2 (Rattus norvegicus) (UniProt Q9R1A7); assay: Rat pregnane X receptor (rPXR) activation by small molecules, qHTS assay (AID 1346983); conditions: rPXR luciferase reporter cells, One-Glo luminescence, 24 h; max activation: active compounds read high; note: nearly all actives have a fitted effect of over 20% in size
Procedure, shortened: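 Cell-based rPXR luciferase reporter assay, 2,000 cells per well, rested 5hr at 37 C before compound addition in DMSO, then 24 hr at 37 C. One-Glo reagent was added and luminescence read after 30 min at room temperature.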

[18] = biological target: Nuclear receptor subfamily 1 group I member 2 (Homo sapiens) (UniProt O75469); assay: CYP3A4 induction through human pregnane X receptor (PXR) by small molecules, qHTS assay (AID 1346984); note: nearly all actives have a fitted effect of over 40% in size
Procedure, shortened: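 After 24 h at 37C with compound, DPX-2 cells (HepG2, co-transfected PXR response element and CYP3A4 promoter-luciferase) got 3uM final P450-Glo Luciferin-IPA for 3 h; One-Glo luminescence followed.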

[19] = biological target: Thyrotropin-releasing hormone receptor (Homo sapiens) (UniProt P34981); assay: qHTS assay to identify small molecule antagonists of the thyrotropin-releasing hormone receptor (TRHR) signaling pathway (AID 1346877; active = well fitted inhibition curve with a large enough effect in the repeat runs, not every such curve was filed as active; note: series mostly up to about 51 µM)
Procedure, shortened: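 Overnight-plated (18 h, 37 °C) HEK293 cells expressing TRHR were dye-loaded 2 h, treated with compound, then stimulated with TRH at 1 nM final. Fluorescence intensity was captured every second for 3 min.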

[20] = biological target: Nuclear receptor subfamily 1 group I member 2 (Homo sapiens) (UniProt O75469); assay: Human pregnane X receptor (PXR) activation by small molecules, qHTS assay (AID 1346985); note: nearly all actives have a fitted effect of over 40% in size
Procedure, shortened: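 DPX-2 cells (HepG2 co-transfected with a PXR response element and a CYP3A4-promoter luciferase construct) were seeded at 2,000 per well, rested 5 hr at 37C, then exposed to DMSO-dissolved compounds for 24 hr. Activation was read as luciferase luminescence.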

Cytochrome P450 3A4 (Homo sapiens), sequence (P08684 whole entry, looked up): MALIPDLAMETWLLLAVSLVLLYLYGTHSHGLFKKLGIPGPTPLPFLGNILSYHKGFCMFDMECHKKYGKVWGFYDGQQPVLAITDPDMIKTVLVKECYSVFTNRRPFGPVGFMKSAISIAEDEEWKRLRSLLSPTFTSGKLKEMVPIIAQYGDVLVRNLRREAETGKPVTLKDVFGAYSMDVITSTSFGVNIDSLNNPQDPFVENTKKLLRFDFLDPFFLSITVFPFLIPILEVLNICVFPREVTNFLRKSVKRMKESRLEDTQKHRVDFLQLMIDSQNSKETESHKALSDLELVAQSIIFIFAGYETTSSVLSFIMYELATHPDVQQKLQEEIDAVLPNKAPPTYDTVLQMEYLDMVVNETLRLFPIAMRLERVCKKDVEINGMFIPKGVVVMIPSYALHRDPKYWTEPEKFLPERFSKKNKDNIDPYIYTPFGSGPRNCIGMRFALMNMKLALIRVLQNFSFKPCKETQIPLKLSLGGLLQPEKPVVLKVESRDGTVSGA
Cytochrome P450 2D6 (Homo sapiens), sequence (P10635 whole entry, looked up): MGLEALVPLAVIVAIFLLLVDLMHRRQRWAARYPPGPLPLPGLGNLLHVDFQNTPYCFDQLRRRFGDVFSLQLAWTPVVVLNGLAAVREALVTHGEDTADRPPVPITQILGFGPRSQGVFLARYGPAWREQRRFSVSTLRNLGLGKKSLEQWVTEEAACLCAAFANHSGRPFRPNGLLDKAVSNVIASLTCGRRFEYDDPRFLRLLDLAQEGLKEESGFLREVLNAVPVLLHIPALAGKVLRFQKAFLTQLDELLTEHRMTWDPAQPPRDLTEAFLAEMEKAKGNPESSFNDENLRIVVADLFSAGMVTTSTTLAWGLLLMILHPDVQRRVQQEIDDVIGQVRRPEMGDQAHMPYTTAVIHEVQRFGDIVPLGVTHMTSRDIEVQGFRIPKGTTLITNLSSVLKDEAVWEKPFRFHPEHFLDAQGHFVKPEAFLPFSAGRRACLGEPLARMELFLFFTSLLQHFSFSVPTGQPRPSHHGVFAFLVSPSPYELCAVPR
Cytochrome P450 2C9 (Homo sapiens), sequence (P11712 whole entry, looked up): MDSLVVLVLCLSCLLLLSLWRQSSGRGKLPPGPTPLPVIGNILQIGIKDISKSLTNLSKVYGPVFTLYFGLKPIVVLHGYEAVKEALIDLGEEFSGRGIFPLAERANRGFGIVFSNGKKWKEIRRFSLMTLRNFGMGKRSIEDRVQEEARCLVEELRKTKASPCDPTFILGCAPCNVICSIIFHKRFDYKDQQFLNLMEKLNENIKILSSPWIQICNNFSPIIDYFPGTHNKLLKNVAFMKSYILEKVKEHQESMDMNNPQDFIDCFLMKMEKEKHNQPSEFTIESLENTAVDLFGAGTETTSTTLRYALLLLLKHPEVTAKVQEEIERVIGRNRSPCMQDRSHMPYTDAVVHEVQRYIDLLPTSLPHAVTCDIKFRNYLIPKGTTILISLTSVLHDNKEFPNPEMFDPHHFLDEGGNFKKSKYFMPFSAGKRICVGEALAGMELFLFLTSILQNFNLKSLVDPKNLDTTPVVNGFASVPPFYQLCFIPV
Thyrotropin-releasing hormone receptor (Homo sapiens), sequence (P34981 whole entry, looked up): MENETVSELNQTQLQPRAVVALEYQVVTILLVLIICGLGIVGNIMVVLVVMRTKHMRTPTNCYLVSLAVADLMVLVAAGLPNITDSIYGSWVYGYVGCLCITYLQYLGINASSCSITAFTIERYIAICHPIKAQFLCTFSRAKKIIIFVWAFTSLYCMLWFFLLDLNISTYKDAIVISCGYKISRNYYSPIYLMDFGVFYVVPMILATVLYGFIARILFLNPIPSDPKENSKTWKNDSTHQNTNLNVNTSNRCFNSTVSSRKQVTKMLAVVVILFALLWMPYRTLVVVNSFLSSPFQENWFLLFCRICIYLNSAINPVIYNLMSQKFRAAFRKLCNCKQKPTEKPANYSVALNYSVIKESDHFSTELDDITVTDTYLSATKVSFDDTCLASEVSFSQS
Cytochrome P450 2C19 (Homo sapiens), sequence (P33261 whole entry, looked up): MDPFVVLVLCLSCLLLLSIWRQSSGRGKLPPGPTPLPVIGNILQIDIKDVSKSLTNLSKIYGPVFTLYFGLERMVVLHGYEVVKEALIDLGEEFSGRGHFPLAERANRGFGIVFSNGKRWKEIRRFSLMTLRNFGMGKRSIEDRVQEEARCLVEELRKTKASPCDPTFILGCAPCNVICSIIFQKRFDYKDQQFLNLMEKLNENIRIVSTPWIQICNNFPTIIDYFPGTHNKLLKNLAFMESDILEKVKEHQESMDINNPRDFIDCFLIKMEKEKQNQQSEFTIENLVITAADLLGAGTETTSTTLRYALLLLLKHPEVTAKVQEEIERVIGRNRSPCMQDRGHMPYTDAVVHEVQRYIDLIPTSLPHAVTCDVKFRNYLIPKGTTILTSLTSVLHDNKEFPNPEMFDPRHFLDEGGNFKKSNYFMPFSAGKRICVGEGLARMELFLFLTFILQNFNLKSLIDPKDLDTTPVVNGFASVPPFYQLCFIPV
Voltage-gated inwardly rectifying potassium channel KCNH2 (Homo sapiens), sequence (Q12809 whole entry, looked up): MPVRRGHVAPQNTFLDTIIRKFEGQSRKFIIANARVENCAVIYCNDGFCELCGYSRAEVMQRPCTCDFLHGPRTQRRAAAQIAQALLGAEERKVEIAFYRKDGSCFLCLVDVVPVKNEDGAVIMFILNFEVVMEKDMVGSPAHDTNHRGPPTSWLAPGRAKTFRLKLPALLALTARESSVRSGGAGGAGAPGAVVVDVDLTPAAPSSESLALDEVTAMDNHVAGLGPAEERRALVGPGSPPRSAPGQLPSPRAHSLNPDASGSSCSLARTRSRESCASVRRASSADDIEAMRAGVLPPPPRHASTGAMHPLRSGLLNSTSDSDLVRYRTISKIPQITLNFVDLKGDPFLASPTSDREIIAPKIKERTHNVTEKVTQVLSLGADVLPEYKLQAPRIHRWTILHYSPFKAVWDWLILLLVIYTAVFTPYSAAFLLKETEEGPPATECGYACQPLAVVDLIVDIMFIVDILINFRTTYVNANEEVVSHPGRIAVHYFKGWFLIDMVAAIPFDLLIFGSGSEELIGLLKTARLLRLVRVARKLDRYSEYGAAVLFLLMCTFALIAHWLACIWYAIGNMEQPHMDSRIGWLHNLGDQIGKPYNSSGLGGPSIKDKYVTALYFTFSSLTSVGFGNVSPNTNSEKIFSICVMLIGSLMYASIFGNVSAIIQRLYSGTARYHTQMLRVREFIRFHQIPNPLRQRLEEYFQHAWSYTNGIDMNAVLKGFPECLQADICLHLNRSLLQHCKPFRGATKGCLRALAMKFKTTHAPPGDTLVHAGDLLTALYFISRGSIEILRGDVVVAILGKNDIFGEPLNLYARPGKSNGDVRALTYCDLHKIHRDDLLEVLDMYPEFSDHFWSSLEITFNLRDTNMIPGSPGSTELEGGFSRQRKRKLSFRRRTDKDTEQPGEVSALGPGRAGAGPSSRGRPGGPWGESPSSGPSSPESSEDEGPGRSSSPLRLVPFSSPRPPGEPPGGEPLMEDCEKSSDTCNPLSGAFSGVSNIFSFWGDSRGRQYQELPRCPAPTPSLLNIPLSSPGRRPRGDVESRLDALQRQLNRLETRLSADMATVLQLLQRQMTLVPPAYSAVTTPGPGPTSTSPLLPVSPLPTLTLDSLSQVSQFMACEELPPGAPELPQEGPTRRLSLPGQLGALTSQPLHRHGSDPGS
Nuclear receptor subfamily 1 group I member 2 (Homo sapiens), sequence (O75469 whole entry, looked up): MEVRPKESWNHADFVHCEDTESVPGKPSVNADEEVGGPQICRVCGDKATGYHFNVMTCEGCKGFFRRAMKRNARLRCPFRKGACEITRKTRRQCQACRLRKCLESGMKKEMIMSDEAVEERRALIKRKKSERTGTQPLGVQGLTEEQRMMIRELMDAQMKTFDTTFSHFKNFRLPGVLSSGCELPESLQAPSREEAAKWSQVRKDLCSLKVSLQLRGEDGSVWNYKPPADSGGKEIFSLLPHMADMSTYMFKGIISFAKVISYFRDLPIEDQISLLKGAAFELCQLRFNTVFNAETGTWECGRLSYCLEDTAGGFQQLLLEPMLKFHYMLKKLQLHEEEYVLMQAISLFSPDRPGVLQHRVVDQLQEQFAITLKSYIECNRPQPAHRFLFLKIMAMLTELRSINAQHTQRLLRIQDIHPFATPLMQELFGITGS
Cytochrome P450 1A2 (Homo sapiens), sequence (P05177 whole entry, looked up): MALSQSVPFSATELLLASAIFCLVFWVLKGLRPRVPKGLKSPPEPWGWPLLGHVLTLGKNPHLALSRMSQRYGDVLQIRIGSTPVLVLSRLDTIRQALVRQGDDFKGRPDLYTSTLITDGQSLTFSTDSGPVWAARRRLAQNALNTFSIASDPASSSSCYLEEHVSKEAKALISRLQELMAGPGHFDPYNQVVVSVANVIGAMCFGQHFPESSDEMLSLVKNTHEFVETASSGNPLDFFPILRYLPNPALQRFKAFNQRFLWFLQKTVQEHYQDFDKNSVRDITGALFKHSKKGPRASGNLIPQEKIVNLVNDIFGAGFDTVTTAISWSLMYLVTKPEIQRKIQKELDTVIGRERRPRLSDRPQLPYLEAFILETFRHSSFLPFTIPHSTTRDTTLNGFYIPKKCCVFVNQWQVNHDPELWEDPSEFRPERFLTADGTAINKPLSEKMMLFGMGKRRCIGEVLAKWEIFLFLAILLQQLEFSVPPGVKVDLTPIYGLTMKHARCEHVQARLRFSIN
Nuclear receptor subfamily 1 group I member 2 (Rattus norvegicus), sequence (Q9R1A7 whole entry, looked up): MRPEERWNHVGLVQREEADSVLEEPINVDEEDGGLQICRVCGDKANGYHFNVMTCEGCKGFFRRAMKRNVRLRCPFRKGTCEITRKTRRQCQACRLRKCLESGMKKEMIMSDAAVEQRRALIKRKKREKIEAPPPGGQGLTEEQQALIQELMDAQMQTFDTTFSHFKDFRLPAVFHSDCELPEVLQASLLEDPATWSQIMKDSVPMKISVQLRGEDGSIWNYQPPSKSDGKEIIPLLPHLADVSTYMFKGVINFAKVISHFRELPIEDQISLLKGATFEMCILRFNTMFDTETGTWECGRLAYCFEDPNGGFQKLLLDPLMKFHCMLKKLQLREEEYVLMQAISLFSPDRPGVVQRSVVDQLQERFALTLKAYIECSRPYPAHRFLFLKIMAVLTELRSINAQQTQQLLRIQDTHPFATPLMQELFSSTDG

| SMILES | outcome [1] | outcome [2] | outcome [3] | outcome [4] | Potency [5] | outcome [6] | Potency [7] | outcome [8] | Potency [9] | Potency [10] | Potency [11] | Potency [12] | Potency [13] | Potency [14] | Potency [15] | Potency [16] | max activation [17] | outcome [18] | outcome [19] | Potency [20] |
| --- | --- | --- | --- | --- | --- | --- | --- | --- | --- | --- | --- | --- | --- | --- | --- | --- | --- | --- | --- | --- |
| CCc1nccnc1C | inactive | inactive | inactive | inactive | inactive | inactive | inactive | inactive | inactive | inactive | inactive | inactive | inactive | inactive | inactive |  |  |  |  |  |
| O=P(O)(O)OCC(O)CO (stereo not given) | inactive | inactive | inactive |  | inactive | inactive | inactive | inactive | inactive | inactive |  | inactive |  | inactive | inactive | inactive |  |  |  |  |
| C=C(C)C(=O)OC | inactive | inactive | inactive |  | inactive | inactive | inactive | inactive | inactive | inactive |  |  | inactive | inactive | inactive | inactive |  |  |  |  |
| COCC(=O)Nc1c(I)c(C(=O)NCC(O)CO)c(I)c(C(=O)N(C)CC(O)CO)c1I (stereo not given) | inactive | inactive | inactive |  | inactive | inactive | inactive | inactive | inactive | inactive | inactive |  |  | inactive | inactive |  | -3.61% | inactive |  |  |
| C=CC(C)(O)CC/C=C(\C)CC (stereo not given) | inactive | inactive | inactive |  | inactive | inactive |  | inactive | inactive |  | 40 µM (active) |  |  | inactive | 22.5 µM (active) | inactive |  |  | inactive |  |
| CC(C)(CO)[C@@H](O)C(=O)NCCCO | inactive | inactive | inactive |  | inactive | inactive | inactive | inactive | inactive | inactive |  | inactive |  | inactive | inactive | inactive | -0.489% | inactive |  | inactive |
| COc1ccc(NS(=O)(=O)c2ccc(N)cc2)nn1 | inactive | inactive | inactive | inactive | inactive | inactive |  | inactive |  |  |  |  |  | inactive |  |  |  |  |  |  |
| CCOC(=O)C(=O)c1csc(NC=O)n1 | inactive | inactive | inactive | inactive | inactive | inactive |  | inactive | inactive | inactive |  |  | 19.5 µM (active) | inactive | inactive |  |  |  |  |  |
| O=C(O)c1ccc(OCCN2CCCCC2)cc1 | inactive | inactive | inactive |  | inactive | inactive | inactive | inactive | inactive | inactive | inactive |  |  | inactive | inactive | inactive |  |  |  |  |
| CCN(CC)C(=O)C1CN2CCc3cc(OC)c(OC)cc3C2CC1OC(C)=O (stereo not given) | inactive | inactive | inactive |  | inactive |  | inactive | inactive | inactive | inactive | inactive | inactive | inactive | inactive |  |  |  |  | inactive |  |
| CCCCCC(=O)OCC | inactive | inactive | inactive | inactive | inactive | inactive | inactive | inactive | inactive | inactive | inactive | inactive |  | inactive | inactive | inactive |  |  |  |  |
| O=C1NC2NC(=O)NC2N1 (stereo not given) | inactive | inactive | inactive | inactive | inactive |  | inactive | inactive | inactive | inactive | inactive | inactive | 35.6 µM (active) | inactive | inactive | inactive |  |  |  |  |
| CC(=O)OC[C@H]1O[C@@H](OC(C)=O)[C@H](OC(C)=O)[C@@H]1OC(C)=O | inactive | inactive | inactive |  | inactive |  | inactive | inactive | inactive | inactive | inactive |  | inactive | inactive | inactive |  |  |  | inactive |  |
| Cc1ccccc1OCC1CO1 (stereo not given) | inactive | inactive | inactive | inactive | inactive |  | inactive | inactive |  |  |  | inactive |  | inactive | inactive | inactive |  |  |  |  |
| CCN(Cc1cccc(S(=O)(=O)O)c1)c1ccccc1 | inactive | inactive | inactive |  | inactive |  | inactive | inactive | inactive | inactive |  | 17.8 µM (active) | inactive | inactive | inactive |  |  |  | inactive |  |
| O=C1OC(=O)c2cc(Oc3ccc4c(c3)C(=O)OC4=O)ccc21 | inactive | inactive | inactive | inactive | inactive | inactive |  | inactive | inactive | inactive | inactive | inactive | inactive | inactive | inactive | inactive |  |  |  |  |
| Cc1ncc([N+](=O)[O-])n1CC(O)CCl (stereo not given) | inactive | inactive | inactive | inactive | inactive | inactive | inactive | inactive | inactive |  |  |  |  | inactive |  |  |  |  |  |  |
| CC(=O)c1ccc2c(c1)CCCC2 | inactive | inactive | inactive |  | inactive | inactive | inactive | inactive | inactive | inactive |  | inactive | 35.6 µM (active) | inactive | inactive | inactive |  |  |  |  |
